Reference: PubChem BioAssay (NCATS)
Records with an inconclusive call do not appear. Activity calls are given as the source filed them. Calls come from the whole dose curve; as a rule, active = well fitted curve in the direction sought with a large enough effect; inconclusive = small, poorly fitted or top-dose-only effect, or another doubt; inactive = no such curve, though single readings can be large; an effect the other way counts as inactive or inconclusive.

How the values were obtained:
[1] = Viability qHTS for spleen associated tyrosine kinase inhibitor (SYKi) naive MV4-11 cells (AID 1963823); conditions: MV4-11 AML viability, CellTiter-Glo luminescence, 72 h; series mostly up to 45 µM; note: nearly all actives have a fitted effect of over 40% in size
Summary of the method: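 qHTS, SYK inhibitor-naive MV4-11; 500 cells/well; 72 hr compound exposure, 37 C; CellTiter-Glo added, 10 min RT; luminescence read.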

[2] = Viability qHTS for spleen associated tyrosine kinase inhibitor (SYKi) drug resistant MV4-11 cells (AID 1963824); conditions: SYKi-resistant MV4-11 viability, CellTiter-Glo, 72 h; series mostly up to 45 µM; note: nearly all actives have a fitted effect of over 35% in size
Summary of the method: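 CellTiter-Glo luminescence, read 10 min after reagent addition, reports viability after a 72 hr compound exposure. Cells are an MV4-11 line made resistant to SYK inhibition, seeded at 500 per well onto compound-containing plates.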

[3] = Cellular viability qHTS for adrenocortical cancer (ACC) cell line NCI-H295R (AID 1963990); conditions: CellTiter-Glo ATP luminescence, 48 h; series mostly up to 46.1 µM; note: nearly all actives have a fitted effect of over 60% in size
Summary of the method: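 IC50 and maximal efficacy derive from four-parameter logistic modelling of titration curves, with reads scaled between DMSO-only wells (0%) and doxorubicin hydrochloride (100% inhibition). Compounds spanned up to 46 uM over 48 h.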

[4] = Quantitative highthroughput screen to assess conditional lethalithy of NOMO1 cells grown in RPMI1640 with untreated serum (RPMI+s) (AID 1963876); conditions: NOMO1 AML cells in RPMI+serum, CellTiter-Glo viability, 48 h; series mostly up to 45.8 µM; note: nearly all actives have a fitted effect of over 35% in size
Summary of the method: (§1)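 Each medium arm—HPLM with 10% dialyzed FBS, or RPMI1640 with 5 mM glucose and 10% untreated or dialyzed FBS—was screened against an 11-point, 3-fold compound titration for 48 h at 37 °C, with CellTiter-Glo luminescence as endpoint.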

[5] = Quantitative highthroughput screen to assess conditional lethalithy of NOMO1 cells grown in RPMI1640 with dialyzed fetal bovine serum (RPMI+ds) (AID 1963877); conditions: NOMO1 in RPMI+dialyzed FBS viability, ATP luminescence, 48 h; series mostly up to 45.8 µM; note: nearly all actives have a fitted effect of over 30% in size
Summary of the method: as §1

[6] = Quantitative highthroughput screen to assess conditional lethalithy of NOMO1 cells grown in Human Plasma-Like Medium with dialyzed fetal bovine serum (HPLM+ds) (AID 1963878); conditions: NOMO1 AML cells in HPLM+ds, CellTiter-Glo viability, 48 h; series mostly up to 45.8 µM; note: nearly all actives have a fitted effect of over 35% in size
Summary of the method: as §1

[7] = Quantitative highthroughput screen to assess conditional lethalithy of P12 Ichikawa cells grown in Human Plasma-Like Medium with dialyzed fetal bovine serum (HPLM+ds) (AID 1963879); conditions: ATP luminescence, 48 h; Potency: viability; series mostly up to 45.8 µM; note: nearly all actives have a fitted effect of over 35% in size
Summary of the method: as §1

[8] = Quantitative highthroughput screen to assess conditional lethalithy of P12 Ichikawa cells grown in RPMI1640 with dialyzed fetal bovine serum (RPMI+ds) (AID 1963880); conditions: ATP luminescence, 48 h; Potency: P12-Ichikawa viability; series mostly up to 45.8 µM; note: nearly all actives have a fitted effect of over 35% in size
Summary of the method: as §1

[9] = Quantitative highthroughput screen to assess conditional lethalithy of P12 Ichikawa cells grown in RPMI1640 with untreated serum (RPMI+s) (AID 1963881); conditions: ATP luminescence, 48 h; Potency: viability; series mostly up to 45.8 µM; note: nearly all actives have a fitted effect of over 35% in size
Summary of the method: as §1

[10] = Quantitative highthroughput screen to assess conditional lethalithy of SEM cells grown in Human Plasma-Like Medium with dialyzed fetal bovine serum (HPLM+ds) (AID 1963882); conditions: SEM B-ALL cells in HPLM+ds, CellTiter-Glo viability, 48 h; series mostly up to 45.8 µM; note: nearly all actives have a fitted effect of over 35% in size
Summary of the method: as §1

[11] = Quantitative highthroughput screen to assess conditional lethalithy of SEM cells grown in RPMI1640 with unreated serum (RPMI+s) (AID 1963883); conditions: SEM B-ALL cells, CellTiter-Glo viability, 48 h; series mostly up to 45.8 µM; note: nearly all actives have a fitted effect of over 35% in size
Summary of the method: as §1

[12] = Cellular viability qHTS for adrenocortical cancer (ACC) cell line SW-13 (AID 1963989); conditions: SW-13 ACC cells viability, CellTiter-Glo, 48 h; activity (max response): hits give low values; note: nearly all actives have a fitted effect of over 65% in size
Summary of the method: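 Luminescent ATP read-out (CellTiter-Glo, 20 min at room temperature) measured metabolically competent SW-13 cells after 48 h compound treatment. Final concentrations spanned up to 46 uM; bortezomib served as positive control.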

Measured: Potency
Potency is the fitted concentration of half-maximal effect.

CCC[C@H](NC(=O)/C(C#N)=C/c1cccc(Br)n1)c1ccccc1
active: [1] 2.09 µM | [2] 2.35 µM | [3] 12.6 µM

CCS(=O)(=O)CCn1c([N+](=O)[O-])cnc1C
active: [3] 25.9 µM
inactive: [1] | [2]

COCC(=O)O[C@]1(CCN(C)CCCc2nc3ccccc3[nH]2)CCc2cc(F)ccc2[C@@H]1C(C)C
active: [1] 21.1 µM | [2] 13.3 µM | [3] 16.4 µM

C=C1C(=O)[C@@]23C(CC[C@@H]1[C@H]2O)[C@@]12CO[C@]3(O)[C@@H](O)[C@@H]1C(C)(C)CC[C@@H]2O (stereo not given in full)
active: [1] 1.32 µM | [4] 20.9 µM | [5] 23.5 µM | [6] 18.7 µM | [7] 13.2 µM | [8] 7.43 µM | [9] 7.43 µM | [10] 8.33 µM | [11] 3.72 µM | [12] 28.2 µM | [3] 10 µM
